An excerpt weighted towards active compounds, which were near 3.3% of everything screened.
USP1-UAF1 inh = blocks the human USP1/UAF1 deubiquitinase complex. Potency, µM (doses to about 57.1 µM), for the others: at the top dose activity change, negative = inhibition, actives largely listed as inhibitors. actives 0.23% (n = 390,000). O94782. recombinant USP1/UAF1, Ub-Rhodamine cleavage fluorescence; also: potency is read from the fitted curve at half-maximal effect; nearly all actives have a fitted effect of over 60% in size
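High-throughput fluorogenic screen: 1nM USP1/UAF1 complex, Ub-Rho substrate 150nM final, 50mM HEPES pH 7.8 with 0.5mM EDTA, 0.1 mg/ml BSA, 1mM TCEP and 0.01% Tween-20.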
USP2a block = USP2a (human) protease inhibition; O75604; USP2 core, Ub-CHOP2 coupled fluorogenic reporter, 485/531; Potency, µM (titrated, usually from 38.3 µM), without a hit: at the top dose activity change, negative = inhibition, actives largely listed as inhibitors; actives 0.01% (n = 330,000);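 also: potency is read from the fitted curve at half-maximal effect; plate controls were DMSO wells for no effect and full inhibition by NEM control for full effect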
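Cell-free coupled assay: 10nM USP2 core preincubated 30min RT with compound in Tris-HCl pH 8.0/CaCl2/CHAPS buffer, then 25nM Ub-CHOP2 and 25nM reporter substrate; fluorescence (Ex 485/Em 531) read after 60min RT, normalized to NEM inhibition, concentration-response curves fitted.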
PI5P4K alpha inh = blocks human PI5P4K alpha kinase activity. PI5P4Kalpha enzyme, ADP-Glo luminescence, 60 min; stronger effect = lower value. max response, %. actives 1.2% (n = 330,000). AID 652105; active = max response of -50% or lower; inconclusive = between -30% and -50%; inactive = -30% or higher; also: value at the top dose of about 77 µM
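Quantitative HTS of the MLSMR library against PI5P4Kalpha with substrate. ATP added last at 5 microM final; room temperature, 60 minutes. Remaining ATP depleted, ADP converted and read as luminescence.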
WRN inhibitor = WRN helicase (human) inhibition | AID 651768 | Potency, µM (titrated, usually from 114 µM), without a hit: at the highest dose activity change, negative = inhibition, usual class: inhibitors | actives 0.46% (n = 360,000) | WRN helicase unwinding, fluorescent forked duplex, kinetic | Q14191; also: potency is read from the fitted curve at half-maximal effect; nearly all actives have a fitted effect of over 55% in size
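WRN at 20 nM final was preincubated with compound for 15 min at room temperature; reaction started with 100 nM forked duplex oligonucleotide carrying fluorophore and quencher plus 2 mM ATP (final). Unwinding followed kinetically by red fluorescence (ex 525/em 598 nm).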
PLK1 PBD block = inhibitors of human PLK1 polo-box domain binding. actives 2.8% (n = 360,000). Plk1 PBD binding of FITC phosphopeptide, fluorescence polarization. P53350. Potency, µM, inactives show max response, negative = inhibition, hits mostly inhibitors; also: potency is read from the fitted curve at half-maximal effect; series mostly up to about 57 µM; nearly all actives have a fitted effect of over 65% in size
Target sequence (P53350 whole entry, looked up, the tested form may be a part): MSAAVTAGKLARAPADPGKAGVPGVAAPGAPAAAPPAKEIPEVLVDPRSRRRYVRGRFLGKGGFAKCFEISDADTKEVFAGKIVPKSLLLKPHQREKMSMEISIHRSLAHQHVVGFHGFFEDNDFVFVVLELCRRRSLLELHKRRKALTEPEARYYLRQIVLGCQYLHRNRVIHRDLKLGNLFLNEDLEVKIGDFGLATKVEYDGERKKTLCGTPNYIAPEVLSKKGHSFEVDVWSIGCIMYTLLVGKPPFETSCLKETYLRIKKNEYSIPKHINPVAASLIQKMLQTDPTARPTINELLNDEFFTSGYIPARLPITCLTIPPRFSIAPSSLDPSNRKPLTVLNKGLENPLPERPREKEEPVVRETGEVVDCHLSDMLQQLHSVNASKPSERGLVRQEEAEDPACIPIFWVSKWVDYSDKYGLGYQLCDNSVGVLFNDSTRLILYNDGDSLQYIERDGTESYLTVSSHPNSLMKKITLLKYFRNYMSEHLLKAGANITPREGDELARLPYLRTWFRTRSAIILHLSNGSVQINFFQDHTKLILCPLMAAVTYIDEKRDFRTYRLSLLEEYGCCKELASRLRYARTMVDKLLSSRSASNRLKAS
Numbers without * were called inactive; ? = inconclusive; nt = no result given; ! = not active in a repeat; [ ] = remark or other dose. Unless noted, calls follow the shape of the dose curve; as a rule, active = well fitted curve in the direction sought with a large enough effect; inconclusive = small, poorly fitted or top-dose-only effect, or another doubt; inactive = no such curve, though single readings can be large; an effect the other way counts as inactive or inconclusive. Unless noted, % is scaled to controls: 0 for no effect and ±100 for the full control effect.

SMILES	USP1-UAF1 inh	USP2a block	PI5P4K alpha inh	WRN inhibitor	PLK1 PBD block
CC(C)[C@H](NC(=O)C1CC(=O)N(c2ccc(F)cc2)C1)C(=O)N1CCCCC1 (some centres undefined)	-6%	-1%	-26	-7%	3.4µM*
CC1=C(C#N)C(/C=N/OCc2ccc(F)cc2Cl)CC(=O)N1 (centres undefined)	-21%	4%	-9	10%	30µM*
[O-]c1c[n+](-c2ccc(-[n+]3cc([O-])on3)cc2)no1	-1%	1%	-56*	-5%[11.6 µM]	-9%
Cc1cc(/C=N/Nc2ccc([N+](=O)[O-])cn2)c(C)n1-c1ccc(C(=O)O)cc1	-2%	-1%	-84*	50µM*	-14%
O=c1c(N2CCN(c3cccc(Cl)c3)CC2)csc2ccc(Cl)cc12	-25%	nt	nt	nt	nt
CC(C)NC(=O)N(C)C[C@H]1Oc2c(NC(=O)Cc3ccccc3)cccc2C(=O)N([C@H](C)CO)C[C@@H]1C	20%	1%	-3	-8%	27µM*
c1ccc2c(-c3[nH]ncc3CNCCCn3ncc4ccccc43)cccc2c1	-7%	2%	-13	-21%	24µM*
N#CC1=C(N)C(C#N)(C#N)C(c2cccnc2)C2CC(c3ccccc3)CC=C12 (centres undefined)	-22%	0%	-11	-27%	27µM*
COC(=O)CCCCCCCCC(O)CN(C)C (centres undefined)	?	0%	-20	1%	27µM*
COc1ccc(CNC(=O)C2CCN(S(=O)(=O)Cc3ccccc3)CC2)cc1	-14%	nt	nt	nt	nt
COc1ccc(-n2c(=O)c3sc4ccccc4c3n(C)c2=O)cc1	-27%	nt	nt	nt	nt
COc1ccc(C(=O)Nc2ccnn2C2CCN(Cc3cnn(C)c3)CC2)cc1	-2%	0%	-2	3%	27µM*
COc1cc(C(=O)NCC(c2cccs2)S(=O)(=O)c2ccc(F)cc2)cc(OC)c1OC (centres undefined)	2%	nt	nt	nt	nt
CCC1CCc2nc3sc(C(=O)Nc4ccc(C)cc4C)c(N)c3cc2C1 (centres undefined)	-25%	nt	nt	nt	nt
CCOc1cc(S(=O)(=O)NCc2cccs2)ccc1Cl	-21%	-1%	5	-3%	27µM*
Cc1cc(=O)[nH]c(SCC(=O)O)c1C#N	-25%	0%	-20	-2%	-3%
c1ccc(OCc2nn3c(-c4ccncc4)nnc3s2)cc1	-8%	-1%	nt	-15%	0%
COc1ccc(Cl)cc1N1C(=O)C2CCCN2C1c1sccc1C (centres undefined)	-6%	2%	-8	6%	24µM*
CC(=O)N1c2ccc(S(=O)(=O)N3c4ccccc4CC3C)cc2CC1C (centres undefined)	-14%	-1%	6	-3%	1%
COc1cc(/C=C2\SC(=S)N(CC(=O)O)C2=O)ccc1OC(=O)c1ccco1	-20%	1%	-13	-22%	-9%
Cc1cccn2c(=O)c3cc(C#N)c(=NC(=O)c4ccccc4)n(Cc4ccco4)c3nc12	-18%	nt	-73*!	50µM*!	-28%
C=CCn1c(SCc2ccc(Br)cc2F)nc2cc(C(=O)O)ccc2c1=O	-19%	-7%	-61*	-9%	?
Cn1c(=O)n(C)c2cc(N3CCCCC3)c(NC(=O)c3c(F)cccc3F)cc21	-18%	nt	nt	nt	nt
COc1cc(N=Nc2ccc(Br)cc2)cc(C=O)c1O	-18%	nt	?	-1%	27µM*
Cn1cccc1Cc1nnc(SCC(=O)Nc2cccc(Cl)c2)n1-c1ccc(F)cc1	-10%	2%	-9	1%	27µM*
SMILES	USP1-UAF1 inh	USP2a block	PI5P4K alpha inh	WRN inhibitor	PLK1 PBD block
CCCCC(=O)N1CCc2cc(OC)c(OC)cc2C1COc1ccc(C(=O)OCC)cc1 (centres undefined)	-26%	nt	nt	nt	nt
COc1ccc(C)c2sc(N(Cc3cccnc3)C(=O)C3CCCCC3)nc12	-15%	nt	nt	nt	nt
COc1ccc(C(=O)Nc2ccc3oc(-c4ccc(OC)cc4)nc3c2)cc1	19%	nt	nt	nt	nt
O=C(O)c1cccc(CSc2nc(-c3ccc(Cl)cc3)cc(C(F)(F)F)n2)c1	-17%	1%	nt	-19%	27µM*
COc1ccc(/C=C/C(=O)OCC(=O)c2ccc3c(c2)NC(=O)CO3)cc1	-8%	-1%	2	0%	-7%
CC1CCCN(CCC(=O)c2ccc(Br)cc2)C1 (centres undefined)	-1%	0%	-3	?	3.4µM*
O=C(Nc1ccc(F)c(F)c1)C1CCCN1S(=O)(=O)c1cccc2nsnc12 (centres undefined)	-7%	nt	nt	nt	nt
CCCCNC(=O)C1CCC(CNS(=O)(=O)c2ccc(Cl)cc2)CC1 (centres undefined)	-15%	nt	nt	nt	nt
Cc1c(NC(=O)Oc2ccccc2)sc(=S)n1C	-9%	0%	nt	-15%	15µM*
CCOC(=O)N1CCc2c(sc3c2c(=O)n(-c2ccc(F)cc2)c(=O)n3CC(=O)c2ccccc2)C1	-4%	nt	nt	nt	nt
COc1cccc(-c2cn3c(n2)sc2cc(C(=O)NC4CCCCCC4)ccc23)c1	11%	nt	nt	nt	nt
Cc1cc(C)c2c(=O)c3c(oc2c1)C(=O)N(CCCOC(C)C)C3c1ccccc1F (centres undefined)	-19%	nt	nt	nt	nt
CCN(CC)S(=O)(=O)c1ccc(N2CCOCC2)c(NC(=O)c2ccco2)c1	5%	2%	-2	-6%	-3%
CCC(=O)Nc1nc(C)c(-c2csc(Nc3cccc(C(=O)O)c3)n2)s1	-26%	1%	-23	-27%	?
CCOC(=O)c1sc2ccccc2c1S(=O)(=O)Nc1ccc(OC)c(Cl)c1	-9%	nt	nt	nt	nt
CC1CCCCN1C(=O)c1cccc(NC2=C(Cl)C(=O)N(Cc3ccccc3)C2=O)c1 (centres undefined)	-19%	-7%	-4	-9%	-4%
Cc1ccccc1C(c1c(C)n(C)n(-c2ccccc2)c1=O)c1c(C)n(C)n(-c2ccccc2)c1=O	-23%	nt	nt	nt	nt
CCCN1CCCc2cc(CN(CCCN3CCOCC3)C(=O)Nc3ccc(Cl)c(Cl)c3)ccc21	-27%	nt	nt	nt	nt
O=C(O)c1cnc(-c2ccccc2)nc1Sc1ccccc1	-5%	1%	7	-10%	?
CCN(CC)S(=O)(=O)c1cccc(C(=O)NCC2CCCCC2)c1	-22%	3%	2	8%	24µM*
Cc1ccc(CSc2nc3cccnc3n2Cc2ccc(C(=O)NCCc3cccs3)cc2)cc1	-12%	nt	nt	nt	nt
O=c1[nH]c(=S)[nH]c2sc3c(c12)CCCCCC3	-19%	2%	-60*	-4%	?
NC(=O)CSc1nc2scc(-c3ccco3)c2c(=O)n1-c1ccccc1	-16%	-1%	-70*	?	-21%
N#C/C(=C\c1ccccc1)C(=O)NNS(=O)(=O)c1ccc(Br)cc1	-21%	-1%	-1	-24%	21µM*
Cc1ccc(CN2CCCN(C)CC2)c(C)c1	-8%	0%	-13	?	19µM*
